# ± gives the standard deviation of the averaged measurements.
# Assays:
# Test in all cases: cell viability (% of vehicle); higher = less cytotoxic
# Details in all cases: 10 µM; 72 h
# [1] = test system: HCI01 (cells of a triple-negative basal-like breast cancer xenograft)
# [2] = test system: HCI03 (cells of an ER-positive luminal breast cancer xenograft)
# [3] = test system: HCI09 (cells of a triple-negative luminal androgen receptor type breast cancer xenograft)
# [4] = test system: HCI11 (cells of an ER-positive luminal breast cancer xenograft)
# [5] = test system: HCI13 (cells of an ER-positive luminal breast cancer xenograft)
# [6] = test system: HCI16 (cells of a triple-negative basal-like breast cancer xenograft)
# [7] = test system: UCD52 (cells of a triple-negative basal-like breast cancer xenograft)
# [8] = test system: WHIM2 (cells of a triple-negative basal-like breast cancer xenograft)
# [9] = test system: WHIM30 (cells of a triple-negative basal-like breast cancer xenograft)
# 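Also: PDX cells carrying CMV promoter-driven luciferase, viability read as total photon flux per second by IVIS imaging following D-luciferin, vehicle control 0.1% DMSO.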
Compound,cell viability [1],cell viability [2],cell viability [3],cell viability [4],cell viability [5],cell viability [6],cell viability [7],cell viability [8],cell viability [9]
CC(=O)OC1(C(C)=O)CCC2C3CC(C)C4=CC(=O)CCC4(C)C3CCC21C (stereo not given) [Medroxyprogesterone acetate],122 ± 12,114,98.5 ± 53,78.4,152 ± 16,177,95 ± 3.6,87.8 ± 5.8,184 ± 9.5
C=C1CCC(O)CC1=CC=C1CCCC2(C)C1CCC2C(C)C=CC(C)C(C)C (stereo not given) [Vitamin D2 (Ergocalciferol)],118 ± 26,101,61.9 ± 14,95.2,58.8 ± 16,77.9,65.5 ± 2.4,40.7 ± 13,89.1 ± 10
O=C1C(=O)c2ccccc2C(O)=C1C1CCC(c2ccc(Cl)cc2)CC1 (stereo not given) [Atovaquone],81.6 ± 34,82.3,27.7 ± 4.7,54.9,50 ± 1.9,116,78.9 ± 15,99.7 ± 8.7,72.4 ± 1.9
COc1ccc(C2CNC(=O)C2)cc1OC1CCCC1 (stereo not given) [Rolipram],130 ± 5.1,140,85.8 ± 11,106,175 ± 38,112,102 ± 18,101 ± 13,123 ± 19
COC(=O)N(C)c1c(N)nc(-c2nn(Cc3ccccc3F)c3ncccc23)nc1N [Riociguat],122 ± 4.3,106,104 ± 5.6,114,94.87 ± 0.45,91.6,104 ± 2.9,97.2 ± 1.1,124 ± 14
NCC1OC(OC2C(N)CC(N)C(OC3OC(CO)C(O)C(N)C3O)C2O)C(O)C(O)C1O.O=S(=O)(O)O (stereo not given) [Kanamycin Sulfate],106 ± 5.6,92.9,90.5 ± 16,96.7,120 ± 31,86.8,81.5 ± 0.83,80.1 ± 15,95.8 ± 11
CO[C@H]1O[C@@H]2O[C@@]3(C)CC[C@H]4[C@H](C)CC[C@@H]([C@H]1C)[C@@]24OO3 [Artemether (SM-224)],102 ± 17,111,79.3 ± 25,74.7,84.1 ± 3.5,123,77 ± 4.6,117 ± 3.2,99.8 ± 3.1
Cc1nc2n(c(=O)c1CCN1CCC(c3noc4cc(F)ccc34)CC1)CCCC2O (stereo not given) [Paliperidone],106 ± 11,172,94.6 ± 17,86.3,117 ± 4,113,113 ± 7.6,135 ± 24,127 ± 4.2
CN1CCC(OC(c2ccccc2)c2ccccc2)CC1.Cl [Diphenylpyraline HCl],86 ± 3.4,99.9,97.7 ± 17,106,97.2 ± 13,91.7,75.5 ± 12,84.7 ± 21,107 ± 14
Cc1ccc(Cl)c(Nc2ccccc2C(=O)[O-])c1Cl.[Na+] [Meclofenamate Sodium],111 ± 10,158,100 ± 5.1,103,122 ± 5,121,92.1 ± 4.6,97.8 ± 9.9,144 ± 2.2
CN1CCC(=C2c3ccccc3CCc3sccc32)CC1.O=C(O)CC(O)C(=O)O [Pizotifen Malate],100 ± 41,105,74.7 ± 3.8,97.9,167 ± 21,111,82.7 ± 2.5,68.9 ± 11,173.9 ± 0.85
CCCCCOC(=O)Nc1nc(=O)n(C2OC(C)C(O)C2O)cc1F (stereo not given) [Capecitabine],142 ± 26,114,139 ± 24,124,165 ± 25,120,112 ± 4,108 ± 6.9,162 ± 33
O=C1CCCC(=O)C1C(=O)c1ccc(C(F)(F)F)cc1[N+](=O)[O-] [Nitisinone],105 ± 31,110,93.2 ± 5.5,87.8,109 ± 25,137,103 ± 10,79.6 ± 4.9,149 ± 19
CC(O)C1C(=O)N2C(C(=O)O)=C(SC3CNC(C(=O)N(C)C)C3)C(C)C12.O.O.O (stereo not given) [Meropenem trihydrate],104 ± 8.7,81.8,127 ± 32,92.4,95 ± 0.96,96.2,89.6 ± 5.1,99.4 ± 7.5,78.309 ± 0.071
CC(C)C1C(=O)NC(CCCN=C(N)N)C(=O)NCC(=O)NC(CC(=O)O)C(=O)NC(Cc2ccccc2)C(=O)N1C (stereo not given) [Cilengitide],114 ± 9.1,76.7,125 ± 49,97.4,124 ± 12,91,84.4 ± 5.5,94.1 ± 6.8,143 ± 14
CCCC(=O)[O-].[Na+] [Sodium butyrate],99.3 ± 20,85.5,89.8 ± 3.3,92.5,47.1 ± 5.4,91.9,73.7 ± 6.9,83.5 ± 18,119 ± 11
CNC(=O)CN(CCN(CCN(CC(=O)[O-])CC(=O)NC)CC(=O)[O-])CC(=O)[O-].O.[Gd+3] [Gadodiamide],99.5 ± 27,111,99 ± 15,90.1,83.6 ± 8.9,112,104 ± 7.4,92.5 ± 29,94.5 ± 5.2
Cc1cc2c(s1)=Nc1ccccc1NC=2N1CCN(C)CC1 [Olanzapine],90.18 ± 0.87,107,105 ± 2.8,88.7,88.6 ± 14,112,87.7 ± 4.5,90.9 ± 8.5,107 ± 16
Cc1cccc(C)c1OCC(C)N.Cl (stereo not given) [Mexiletine HCl],127 ± 27,110,120 ± 46,123,122 ± 26,188,120 ± 7,129 ± 14,147 ± 1.7
CC1(C)OC2COC3(COS(N)(=O)=O)OC(C)(C)OC3C2O1 (stereo not given) [Topiramate],103 ± 19,128,95.2 ± 20,138,133 ± 1.9,115,78.8 ± 6.2,105 ± 16,110 ± 5.4
